Reference: PubChem BioAssay AID1956 (SRMLSC, 2009)
Screen size: about 220,000 compounds; about 10 (0.005%) were called active. Cut-off read from the data, not from the text of the source: active = maximum fold increase above about 1.5; inconclusive = no clear call, values can overlap the other calls; inactive = below that; tested in PC3 cells. These entries were drawn from the full list.

Assay: compounds boosting herpes simplex virus growth – fold increase, host cell viability (AID 1956)
Conditions: HSV replication augmentation in cells; fold increase: measured here: primary screen fold increase 10 uM, at 10 µM, stronger effect = higher value; maximum fold increase: at 0.098 µM, stronger effect = higher value; viability: measured here: host cell viability series, at 25 µM, stronger effect = lower value
In the case of `Cn1ccnc1-c1nnn(-c2ccc(F)cc2)n1`, the fold increase is reported as 1.06 and the outcome is reported as “inactive”.
With `CCOC(=O)c1cccc(NC(=O)c2ccc(F)cc2F)c1` the fold increase was 0.77 and the outcome was “inactive”.
In the case of `O=C(N/N=C/c1ccccn1)c1cccnc1`, the fold increase is reported as 1.05 and the outcome is reported as “inactive”.
In the case of `COC(=O)C1=C[C@@H](C(=O)OC)[C@@H]2C3=C(C(=O)[C@]2(C)NC(=O)c2ccccc2)[C@H](C)n2c(=O)n(C)c(=O)n2[C@@H]3C1`, the fold increase is reported as 0.77 and the outcome is reported as “inactive”.
For `C#CCOCCOCCOCCNc1nc(N2CCN(C(=O)C([C@@H](C)CC)n3cc(C(N)COC(=O)C(F)(F)F)nn3)CC2)nc(N2CCN(C(=O)[C@H](CCCCN)n3cc(C(N)CC(C)C)nn3)CC2)n1` (some centres undefined), the fold increase was 0.79 and the outcome was “inactive”.
For `C=C(C)COc1ccc(-c2nc(N)ncc2-c2ccccc2OC)c(O)c1`, the fold increase was 0.94 and the outcome was “inactive”.
With `COCCN(C(=S)Nc1cccc(Cl)c1C)C(C)c1ccco1` (centres undefined) the fold increase was 1.01 and the outcome was “inactive”.
With `Cc1cccc(Nc2nc(NCCO)nc(N3CCCC3)n2)c1` the fold increase was 0.73 and the outcome was “inactive”.
In the case of `Cc1nnc(Nc2ccccc2F)s1`, the fold increase is reported as 0.86 and the outcome is reported as “inactive”.
For `CC1(C)C2CC[C@]3(C)C(CC=C4[C@@H]5C[C@@](C)(CO)CC[C@]5(C(=O)O)CC[C@]43C)[C@@]2(C)CC[C@@H]1O` (some centres undefined), the fold increase was 1.01 and the outcome was “inactive”.
With `C=C(C)CNC(=S)Nc1ccc(S(=O)(=O)Nc2cnc3ccccc3n2)cc1` the fold increase was 0.94 and the outcome was “inactive”.
For `CCOC(=O)c1nnn2c1nc(N1CCN(c3ccccc3)CC1)c1ccccc12`, the fold increase was 1.01 and the outcome was “inactive”.
For `CC1=C(N2CCN(c3ncccn3)CC2)CCC1=O`, the fold increase was 1.12 and the outcome was “inactive”.
In the case of `N#CCc1c(C#N)c(N)nc(N2CCCC2)c1C#N`, the fold increase is reported as 0.85 and the outcome is reported as “inactive”.
In the case of `COc1ccc(-c2nc3c(s2)CCc2onc(-c4ccc(Br)cc4)c2-3)cc1`, the fold increase is reported as 0.69 and the outcome is reported as “inactive”.
With `C=CCSC(CC)(CC)C(N)=O` the fold increase was 1.35, the maximum fold increase was 1.19 (inactive) and the viability was 104%.
In the case of `COCOc1cc(O)c(C(=O)/C=C/c2ccc(OCOC)c(OCOC)c2)c(OCOC)c1`, the fold increase is reported as 0.92 and the outcome is reported as “inactive”.
In the case of `O=C(NC1CCN(Cc2ccccc2)CC1)c1ccc(Oc2cc(Cl)cc(Cl)c2)o1`, the fold increase is reported as 0.88 and the outcome is reported as “inactive”.
For `CN(C)/C=C(/C(=O)c1ccc(Cl)c(Cl)c1)c1nnnn1-c1ccccc1`, the fold increase was 1.22 and the outcome was “inactive”.
With `COc1ccc2nc(NC(=O)NC3CCCCC3)sc2c1` the fold increase was 0.94 and the outcome was “inactive”.
In the case of `C=CCOC(=O)C1=C[C@H](c2ccc(Br)cc2)C[C@H](OCCCCO)O1`, the fold increase is reported as 0.91 and the outcome is reported as “inactive”.
In the case of `O=C(CCl)Nc1ccc(Sc2ccc(NC(=O)CCl)cc2)cc1`, the fold increase is reported as 0.77 and the outcome is reported as “inactive”.
For `CC(C)c1ccc(NC(=S)NC2CC3C=CC2C3)cc1` (centres undefined), the fold increase was 0.94 and the outcome was “inactive”.
With `CCCNc1c(N)c(=O)c1=O` the fold increase was 0.92 and the outcome was “inactive”.
For `CCCc1ccc(C(=O)[C@@H]2[C@@H](C(C)=O)N3c4ccc(F)cc4C=C[C@@H]3[C@@]23C(=O)Nc2ccccc23)cc1`, the fold increase was 1 and the outcome was “inactive”.
In the case of `Nc1c(N(CCO)C(=O)C2CCCCC2)c(=O)[nH]c(=O)n1Cc1ccccc1`, the fold increase is reported as 0.95 and the outcome is reported as “inactive”.
In the case of `CC1CC(=O)Nc2ccccc2N1S(=O)(=O)c1cccs1` (centres undefined), the fold increase is reported as 1.03 and the outcome is reported as “inactive”.
In the case of `C=C1CCN([C@@H](Cc2ccccc2)C(=O)N2CCOCC2)S(=O)(=O)c2ccccc21`, the fold increase is reported as 0.89 and the outcome is reported as “inactive”.
For `CC1CC(NC(=O)/C(C#N)=C/c2ccc[nH]2)CC(C)(C)C1` (centres undefined), the fold increase was 0.99 and the outcome was “inactive”.
In the case of `Cc1nn2c(NCCN(C)C)c3c(nc2c1-c1ccccc1)CCC3`, the fold increase is reported as 0.77 and the outcome is reported as “inactive”.
With `COc1ccccc1C1=CC(=O)CCC1` the fold increase was 0.81 and the outcome was “inactive”.
With `COCCCn1c(-c2cccs2)nc2nc3ccccc3nc21` the fold increase was 0.9 and the outcome was “inactive”.
With `O=C(CCNc1n[nH]c(=O)[nH]c1=O)N/N=C\c1ccc(Br)cc1` the fold increase was 1 and the outcome was “inactive”.
With `CC1(C)CC(CNCCC(c2ccc(F)cc2)c2ccco2)CCO1` (centres undefined) the fold increase was 0.96 and the outcome was “inactive”.
With `COc1ccc(CCn2c(NN=C3CCCC3)nc3c2c(=O)[nH]c(=O)n3C)cc1` the fold increase was 0.93 and the outcome was “inactive”.
With `CSC1=NC2(C)CCCCC2C12C=CC(=O)C=C2` (centres undefined) the fold increase was 0.88 and the outcome was “inactive”.
With `CCOC(=O)c1ccccc1NC(=O)c1c(N)n(C)c(=O)[nH]c1=O` the fold increase was 0.6 and the outcome was “inactive”.
With `Cc1ccc(-c2csc(NCCc3nc4cc(Cl)c(Cl)cc4n3CCOCCO)n2)cc1` the fold increase was 0.88 and the outcome was “inactive”.
With `CN(C)S(=O)(=O)c1ccc(NC(=O)COC(=O)Cn2[nH]c(=O)c3ccccc3c2=O)cc1` the fold increase was 0.93 and the outcome was “inactive”.
With `Nc1nc(Nc2ccccc2)nc(NCCO)c1[N+](=O)[O-]` the fold increase was 0.82 and the outcome was “inactive”.
With `C=CCSc1nnc2c(n1)-c1cccc3cccc-2c13` the fold increase was 0.7 and the outcome was “inactive”.
For `O=C1N[C@H](Cc2ccccc2)C(=O)N[C@H]1Cc1cn(S(=O)(=O)c2ccccc2)c2ccccc12`, the fold increase was 0.74 and the outcome was “inactive”.
In the case of `O=C(COc1ccccc1[N+](=O)[O-])N/N=C/c1ccc[nH]1`, the fold increase is reported as 1 and the outcome is reported as “inactive”.
In the case of `Cc1ccc(N2C(=O)CC(Nc3cccc4ccccc34)C2=O)cc1` (centres undefined), the fold increase is reported as 0.96 and the outcome is reported as “inactive”.
